Bioassay records (PubChem BioAssay)
C-LANA FP: blocks KSHV LANA C-terminal domain binding to DNA. MBP-C-LANA/FAM-LBS DNA binding, fluorescence polarization. AID 504423. inhibition, % at 9 µM. 340,000 compounds, 0.078% hits;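 active = highest replicate inhibition at or above 60% at 9 µM, even if other replicates fall short; inactive = all replicates below 60% inhibition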
Keap1-Nrf2 PPI: Keap1-Nrf2 (human) interaction inhibition. Keap1 Kelch-Nrf2 peptide fluorescence polarization, 1536-well. inhibition, % at 9.4 µM. 340,000 compounds, 0.15% hits. AID 504523; in the data active = inhibition above about 12%;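 also: human Keap1 Kelch domain with fluorescein labeled Nrf2 9mer peptide probe; higher means more block of Keap1 binding to Nrf2 peptide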
cardiac RTF act: cardiac RTF calcium sensitization; P19429+P45379; IANBD-labeled TnC RTF fluorescence at EC20 calcium; 0% EC20 calcium, 100% full calcium; activation, % at 7.2 µM; 340,000 compounds, 0.24% hits;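 active = activation above the mean over all tested compounds plus 3 SD, cut at about 30% in these data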;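 also: rise in fluorescence read as greater calcium sensitivity of cardiac thin filaments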
RTF Ca sens inh: cardiac RTF calcium desensitization. inhibition, % at 7.15 µM. IANBD-labeled cardiac RTF, Ca2+ fluorescence. P19429+P45379. AID 493244. 340,000 compounds, 0.12% hits;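 active = inhibition above the mean inhibition of all tested compounds plus 3 SD, cut at about 17% in these data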;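 also: assay run at fixed EC70 calcium of 1.6 mM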
LANA-H2A inh: blocks KSHV LANA binding to histone H2A/H2B | AID 2629 | cell-free LANA-H2A/H2B peptide, fluorescence polarization | inhibition, % (concentration not given with the values) | 320,000 compounds, 0.6% hits | Q9QR71; in the data active = inhibition mostly above about 10%, no sharp cut-off; inactive = mostly below about 6.7%
Target sequence (Q9QR71 whole entry, looked up): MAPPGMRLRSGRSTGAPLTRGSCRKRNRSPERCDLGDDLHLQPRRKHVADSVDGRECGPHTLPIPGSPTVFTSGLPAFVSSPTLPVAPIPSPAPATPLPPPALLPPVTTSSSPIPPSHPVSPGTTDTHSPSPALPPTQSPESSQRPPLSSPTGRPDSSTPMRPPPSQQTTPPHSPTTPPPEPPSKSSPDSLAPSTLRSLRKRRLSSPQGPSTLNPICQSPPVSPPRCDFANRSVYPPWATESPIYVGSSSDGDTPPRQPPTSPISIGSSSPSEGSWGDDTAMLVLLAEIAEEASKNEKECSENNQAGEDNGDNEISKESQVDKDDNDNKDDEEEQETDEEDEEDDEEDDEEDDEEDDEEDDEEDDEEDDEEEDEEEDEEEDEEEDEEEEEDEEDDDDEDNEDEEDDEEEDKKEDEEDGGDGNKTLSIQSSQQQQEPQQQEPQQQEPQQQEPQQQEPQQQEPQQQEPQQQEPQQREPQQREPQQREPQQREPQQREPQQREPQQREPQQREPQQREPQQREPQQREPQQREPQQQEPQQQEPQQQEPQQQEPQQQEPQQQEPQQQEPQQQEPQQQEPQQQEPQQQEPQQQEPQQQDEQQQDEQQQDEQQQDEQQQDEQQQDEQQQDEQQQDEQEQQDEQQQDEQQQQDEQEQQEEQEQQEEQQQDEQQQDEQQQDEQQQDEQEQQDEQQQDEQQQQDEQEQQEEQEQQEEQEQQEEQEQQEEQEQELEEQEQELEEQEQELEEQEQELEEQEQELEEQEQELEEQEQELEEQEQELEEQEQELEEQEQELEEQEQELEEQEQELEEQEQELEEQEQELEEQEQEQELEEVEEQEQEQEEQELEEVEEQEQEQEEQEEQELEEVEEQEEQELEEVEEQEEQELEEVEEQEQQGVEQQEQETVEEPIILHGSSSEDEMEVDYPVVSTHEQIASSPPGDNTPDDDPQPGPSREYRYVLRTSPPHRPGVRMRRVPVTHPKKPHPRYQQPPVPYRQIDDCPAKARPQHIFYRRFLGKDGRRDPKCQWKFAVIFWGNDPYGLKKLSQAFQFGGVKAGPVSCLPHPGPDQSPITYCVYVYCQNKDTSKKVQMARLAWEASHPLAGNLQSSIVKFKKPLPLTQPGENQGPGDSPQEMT
E coli Lon inh: E. coli protease La inhibition; purified E. coli Lon protease, fluorescence polarization; inhibition, % at 7.94 µM; 360,000 compounds, 0.42% hits; in the data active = inhibition above about 13%, passing the limit was not always enough
RTF inh confirm: cardiac RTF calcium sensitivity inhibition, confirmation; inhibition, % at 7.15 µM; 360 compounds, 8% hits; shares compounds with RTF Ca sens inh; reconstituted cardiac thin filaments, calcium sensitivity fluorescence; in the data active = inhibition above about 18%
Of the large screens only hits and unclear results are named; the others gave an inactive call (follow-up assays come after a bar, where shown). A selection: hits, their analogues and other compounds. The true share with any hit is near 1.3%.

CC(C)(C)NC(=O)CC1C[C@H](C(=O)N2CCCCC2)[C@@]2(CCc3ccccc3)c3[nH]c4ccccc4c3CCN2C1=O (stereo partly specified)	LANA-H2A inh 32.4
O=[N+]([O-])c1ccc(Cc2ccc([N+](=O)[O-])cc2)cc1	none (no result: LANA-H2A inh)
Cc1cc(NC(=O)CN2CCN(c3ncccn3)CC2)no1	RTF Ca sens inh 21 | RTF inh confirm inactive
CCOc1ccc(OCCNC(=O)c2ccc3c(c2)nnn3CC)cc1	none
C=CCn1ccc2c([N+](=O)[O-])cccc2c1=O	none
CCCS(=O)(=O)N1CCC(C(=O)NCCCN2CCCC2=O)CC1	RTF Ca sens inh 19 | RTF inh confirm inactive
CN(C)S(=O)(=O)c1ccc(NC(=O)N2CCN(c3ccccc3Cl)CC2)cc1	RTF Ca sens inh 19 | RTF inh confirm inactive
CCOc1cccc(=O)c2c(C)n(-c3ccc(C(=O)O)cc3)c(C)c12	none
NCCNC(=O)Cc1ccc(NC(=O)Cc2ccc(Nc3ncnc4c3ncn4[C@@H]3O[C@H](CO)[C@@H](O)[C@H]3O)cc2)cc1	RTF Ca sens inh 23 | RTF inh confirm inactive
COC(=O)c1ccc(C(=O)OC)c(NC(=O)C2CCCO2)c1 (stereo unspecified)	LANA-H2A inh 16
Cc1c(C(=O)N2CCN(S(=O)(=O)c3ccc(F)cc3)CC2)oc2ccccc12	none
COc1ccc2[nH]c3c(c2c1)CCN1C(=O)C(CC(=O)NCc2ccco2)C[C@H](C(=O)N2CCCCC2)[C@@]31CCc1ccccc1 (stereo partly specified)	none (no result: LANA-H2A inh)
O=C(O)Cc1c[nH]c2ccc(O)cc12	RTF Ca sens inh 18 | RTF inh confirm inactive
COc1ccc(OC)c(S(=O)(=O)NCC(c2ccco2)N2CCc3ccccc3C2)c1 (stereo unspecified)	RTF Ca sens inh 18 | RTF inh confirm inactive
COc1ccc2[nH]c3c(c2c1)CCN1C(=O)C(CC(=O)NC(C)(C)C)C[C@H](C(=O)N2CCCCC2)[C@@]31CCc1ccccc1 (stereo partly specified)	none (no result: LANA-H2A inh)
CN(C(=O)C1CCC(=O)N(C2CC2)C1)C1CCCCC1 (stereo unspecified)	none
Cc1nnc(C)n1N	RTF Ca sens inh 18 | RTF inh confirm inactive
CC(C)c1ccccc1NC(=O)CC1(CC(=O)O)CCCC1	none
O=C(O)c1ccc2c(c1)C(=O)/C(=C\c1ccco1)C2=O	C-LANA FP 70, RTF Ca sens inh 20 | RTF inh confirm inactive
CC(C)C(NS(=O)(=O)c1ccccc1)C(=O)N1CCN(C(=O)c2ccco2)CC1 (stereo unspecified)	none
c1ccc(-c2noc(C34CC5CC(CC(C5)C3)C4)n2)nc1	RTF Ca sens inh 18 | RTF inh confirm inactive
CC(Sc1nnc(C2CC2)n1C1CC1)C(=O)Nc1cccc(S(=O)(=O)N(C)C)c1 (stereo unspecified)	LANA-H2A inh active
Cc1nn(C(=O)CNC(=O)c2ccccc2)c(C)c1C	LANA-H2A inh 9.6
CN1C(=O)c2cccc3c(S(=O)(=O)N(C)C)ccc1c23	none
CCN1CCN(CC(=O)Nc2cc(C)on2)CC1	none
C=CCNC(=S)Nc1cccc2ccccc12	RTF Ca sens inh 20 | RTF inh confirm inactive
COC(=O)c1cc2ccccn2c2c(C(=O)OC)c(C(=O)OC)cc1-2	none
COc1cccc(C(=O)NC(c2ccccc2)C2CCCC2)c1 (stereo unspecified)	none
N#Cc1ccc(N2CCc3ccccc3C2)c([N+](=O)[O-])c1	RTF Ca sens inh 188 (no result: LANA-H2A inh) | RTF inh confirm inactive
CCn1c(CSc2nnc(-c3cccnc3)n2-c2ccccc2C)nc2cc(C(=O)O)ccc21	LANA-H2A inh 17.9 (no result: C-LANA FP, Keap1-Nrf2 PPI, cardiac RTF act, RTF Ca sens inh, E coli Lon inh)
COc1ccc(CC(=O)NCCc2ccc(Cl)cc2Cl)cc1	RTF Ca sens inh 22 | RTF inh confirm inactive
CN(C)CC[n+]1ccc(C(=O)c2ccccc2)cc1	none
CSCC[C@H](NC(=O)N1CCn2c1nc1ccccc12)C(=O)N1CCCCC1	none
CCN1/C(=C/c2ccc3ccccc3[n+]2CC)C=Cc2ccccc21	RTF Ca sens inh 17 | RTF inh confirm inactive
CC(=O)c1ccc(NC(=O)c2noc(C(C)C)c2[N+](=O)[O-])cc1	RTF Ca sens inh 188 | RTF inh confirm inactive
C[C@@H]1Cn2cnc(C(=O)N[C@@H](Cc3c[nH]c4ccccc34)C(=O)OC(C)(C)C)c2C(=O)N1	none (no result: C-LANA FP, Keap1-Nrf2 PPI, cardiac RTF act, RTF Ca sens inh, LANA-H2A inh)
COc1ccc(N2C(=O)N3[C@@H]4c5ccccc5OC[C@@H]4[C@@H](c4ccccc4)[C@@]3(C)C2=O)cc1	none
COc1ccc(CNC(=O)CN2CCN(c3ccccc3O)CC2)cc1OC	none
CC(C)(C)C(=O)NC(n1cnc2c(N3CCOCC3)ncnc21)C(Cl)(Cl)Cl (stereo unspecified)	RTF Ca sens inh 19 | RTF inh confirm inactive
CC(C)Cn1c(=O)c2ccccc2n2c(CCC(=O)O)nnc12	none
COc1ccc(C(=NNc2ccccc2C(=O)O)c2ccc(OC)cc2)cc1	RTF Ca sens inh 17 | RTF inh confirm inactive
O=C1CCCc2c1cnc1ncnn21	RTF Ca sens inh 18 | RTF inh confirm inactive
CCOC(=O)CNC(=O)c1c(C)nn(-c2ccccc2)c1Cl	RTF Ca sens inh 18 | RTF inh confirm inactive
CC(C)C(=O)Nc1cc(-c2nc3ncccc3o2)ccc1Cl	none
CCOc1c2ccccc2nn1CCOC	none
CCCc1c(O)nc(SC2CC(=O)N(c3ccc(OC)cc3)C2=O)[nH]c1=O (stereo unspecified)	RTF Ca sens inh 17 | RTF inh confirm inactive
Cc1ccc(/C=N/NC(=O)CNC(=O)COc2ccc(Cl)cc2)o1	RTF Ca sens inh 18 | RTF inh confirm inactive
OC(c1ccccc1)c1nc(-c2csc3ccccc23)cs1 (stereo unspecified)	none (no result: C-LANA FP, Keap1-Nrf2 PPI, cardiac RTF act, RTF Ca sens inh, LANA-H2A inh)
CCC(CC)C(=O)NCc1ccc2c(c1)cc(C)n2C	none
CC1=NN(C(=O)CSCc2ccccc2)C(O)(c2ccc(Cl)cc2)C1 (stereo unspecified)	none
CN[C@H](CC(=O)O)C(=O)O	RTF Ca sens inh 18 | RTF inh confirm inactive
O=C1C=CC(=O)c2c(O)c(CO)c(CO)c(O)c21	RTF Ca sens inh 36 (no result: LANA-H2A inh)
COc1cc(C(=O)Nc2c(C)cc(C)cc2C)c(Br)c(OC)c1OC	none
C=CCC[C@@H](Cc1ccc(F)cc1)C(=O)OC[C@@H](NC(=O)[C@@H](CC=C)CC(=O)N[C@@H](CO)Cc1ccccc1)C(C)(C)C	RTF Ca sens inh 18 | RTF inh confirm inactive
COc1cc2c(ccc3cc(OC)c(OC)c(O)c32)cc1O	RTF Ca sens inh 26 | RTF inh confirm inactive
COc1ccc(/C=C2\C(=O)NC(=S)N2C(=O)c2ccc(F)cc2)cc1	LANA-H2A inh active
COc1ccc(N2C(=O)CSC2c2ccccc2[N+](=O)[O-])cc1 (stereo unspecified)	RTF Ca sens inh 19, LANA-H2A inh active | RTF inh confirm inactive
CN(Cc1ccccc1)C(=O)c1ccc2nc([C@H]3C[C@H](O)[C@@H](CO)O3)[nH]c2c1	none (no result: C-LANA FP, Keap1-Nrf2 PPI, cardiac RTF act, RTF Ca sens inh, LANA-H2A inh)
CCOc1ccc(NS(=O)(=O)c2ccc3c(c2)N(C(C)=O)CCS3)cc1	RTF Ca sens inh 77 | RTF inh confirm inactive
